RBX1-CUL1 inh: inhibitors of human ROC1-CUL1 ubiquitin ligase activity. inhibition, % at 10 µM. P62877+Q13616. hit rate 0.6% among 140,000. AID 1347404. in vitro K48 di-Ub FRET, acceptor:donor ratio, 45 min; in the data active = inhibition above about 25%
Target sequence (P62877 whole entry, looked up): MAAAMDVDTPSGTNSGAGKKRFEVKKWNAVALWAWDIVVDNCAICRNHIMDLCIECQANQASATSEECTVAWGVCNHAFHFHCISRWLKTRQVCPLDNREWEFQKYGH
Target sequence (Q13616 whole entry, looked up): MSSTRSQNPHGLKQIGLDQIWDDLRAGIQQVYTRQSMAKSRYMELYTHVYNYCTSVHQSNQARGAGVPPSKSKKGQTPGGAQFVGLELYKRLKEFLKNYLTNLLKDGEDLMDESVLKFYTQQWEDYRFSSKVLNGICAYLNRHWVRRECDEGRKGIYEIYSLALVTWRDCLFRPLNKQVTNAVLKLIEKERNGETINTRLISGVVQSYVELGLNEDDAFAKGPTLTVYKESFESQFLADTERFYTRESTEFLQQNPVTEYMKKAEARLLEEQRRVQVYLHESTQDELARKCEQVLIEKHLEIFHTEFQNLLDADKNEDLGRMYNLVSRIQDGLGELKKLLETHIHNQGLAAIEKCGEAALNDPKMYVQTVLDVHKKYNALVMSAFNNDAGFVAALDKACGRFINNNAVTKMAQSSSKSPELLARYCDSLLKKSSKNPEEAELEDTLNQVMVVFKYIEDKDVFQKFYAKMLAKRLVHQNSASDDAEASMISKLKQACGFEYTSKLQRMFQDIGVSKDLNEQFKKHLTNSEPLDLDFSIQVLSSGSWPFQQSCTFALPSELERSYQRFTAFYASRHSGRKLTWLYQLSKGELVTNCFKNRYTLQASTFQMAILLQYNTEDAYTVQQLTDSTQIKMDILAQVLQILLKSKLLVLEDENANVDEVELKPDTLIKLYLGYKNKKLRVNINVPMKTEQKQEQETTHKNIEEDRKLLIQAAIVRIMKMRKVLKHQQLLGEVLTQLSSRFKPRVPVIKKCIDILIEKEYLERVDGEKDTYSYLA
An asterisk follows results filed as active. The entries come from a sample that favours hits as a whole.

SMILES | RBX1-CUL1 inh
CCc1ccc(N2C(=O)/C(=C/c3cccn3-c3cccc(C(=O)O)c3)C(=O)NC2=S)cc1 | 21.5
CC1CCCCC1NC(=O)Cn1cnc2ccccc21 (configuration not stated) | 2.1
CCC(CC)C(=O)N1c2ccccc2C(C)(c2ccccc2)CC1(C)C (configuration not stated) | 27.8*
CCOc1cc(S(=O)(=O)NCCOC)ccc1F | 0.2
Cc1cc(C(=O)N2CCN(C3CCCCC3)CC2)cs1 | 9.9
CCCN1CC=C2C(C#N)C(=N)C(C#N)(C#N)C(c3cccc(Br)c3)C2C1 (configuration not stated) | -0.8
O=C1NN=C2N=C(C(F)(F)F)C=C(C(F)(F)F)C12 (configuration not stated) | 97.4*
O=C1NN(c2ccccc2)C(=O)/C1=C/c1cc(Br)ccc1OCc1c(Cl)cccc1Cl | -1.4
CC(=O)c1c(O)ccc2c1[C@@H]1OC(=O)C[C@@H]1O2 | 98.2*
CCOC(=O)C(C#N)NC(=O)c1ccccc1 (configuration not stated) | 2.5
O=C1NC(=Nc2ccccc2)S/C1=C/c1ccc(-c2ccc(Cl)cc2Cl)o1 | -3.4
Nn1c(SCC(=O)Nc2ccc3ccccc3c2)nnc1-c1ccc(Cl)c(Cl)c1 | -2.1
O=C1NN(c2cc(Cl)cc(Cl)c2)C(=O)/C1=C\c1ccc(F)cc1 | 84.9*
Cc1nonc1C(=O)N=Nc1c2ccccc2c2nc3no[nH]c3nc12 | 44.6*
O=C(O)COc1ccc(CC2=NC(=S)NC2=O)cc1 | 6.8
O=C(O)c1ccc(COc2ccc(CC3=NC(=O)N(c4cccc(Cl)c4)C3=O)cc2Br)cc1 | -6.7
Cc1cccc(C(C)C)c1NC(=O)/C=C/c1ccc(Br)cc1 | -7.2
COCCCN1C(=O)CC(CC(=O)N2CCN(c3ccccc3C)CC2)(c2ccccc2OC)C1=O (configuration not stated) | 2.2
O=C(CSc1nc2ccccc2c(=O)[nH]1)c1ccc(Cl)cc1 | 2.2
O=C(O)c1cc2oc3ccccc3c3ccccc3oc2cc1C(=O)Nc1cccc(Cl)c1 | 39.9*
O=[N+]([O-])c1ccccc1C=Nc1ccccc1Cl | -4.2
CCOc1cc(/C=C2\C(=O)NN(c3ccccc3)C2=O)cc(Cl)c1OCCOc1ccc(OC)cc1 | 9.2
COc1ccc2c(=O)c(I)coc2c1 | -2.5
O=C1CCCCN1CC(=O)N1CCCC(CCc2ccc(F)c(F)c2)C1 (configuration not stated) | -10.8
CCS(=O)(=O)Nc1ccccc1Cl | -7.5
SMILES | RBX1-CUL1 inh
COC(=O)C1C2(C)N=c3s/c(=C\c4cc(Cl)cc(Cl)c4O)c(=O)n3C3c4ccccc4OC312 (configuration not stated) | 41.3*
S=C(Nc1ccc(Oc2ccccc2)cc1)N1CCc2ccccc2C1 | 1.2
Cc1ccccc1C(c1ccccc1)C1C(=O)c2ccccc2C1=O (configuration not stated) | -3.6
COc1cc(/C=C2\C(=O)NN(c3ccc(C)cc3)C2=O)cc([N+](=O)[O-])c1O | 5.9
COc1cc(CN2CC[C@@H](N3CCN(c4ccccn4)CC3)[C@H](O)C2)cc2c1OCO2 | 11.8
O=C(NCCSc1ccccc1)c1ccc2ccccc2n1 | 5.4
COC(=O)c1c(-c2cccs2)csc1NC(=O)CSc1nnc2cc(C)c3ccccc3n12 | 8.1
O=C1C(=Cc2ccc(O)c(Br)c2)C(=O)c2ccccc21 | -5.5
COc1ccc(S(=O)(=O)N=C2C=C(Sc3ccc(C)cc3)C(=O)c3ccccc32)cc1 | -13.7
COCC(=O)N1CCC(n2c(C3CCCO3)nc3cc(C(F)(F)F)ccc32)CC1 (configuration not stated) | 5.7
CC(Oc1ccccc1)C(=O)Nc1nc2ccccc2s1 (configuration not stated) | 2.9
COc1ccc(/C=C2/N=C(c3ccc(OCCC(C)C)cc3)OC2=O)cc1OC | -2.1
Cc1ccc(C)n1-c1ccc(CC(=O)O)cc1 | 66.9*
CCOC(=O)C1=C(c2ccccc2)N=c2s/c(=C\c3ccc(N(CC)CC)cc3O)c(=O)n2C1c1ccc(SC)cc1 (configuration not stated) | 47.2*
c1ccc(Sc2ccc(Sc3ccccc3)nn2)cc1 | -6.7
O=c1[nH]c(-c2cccc3nc4ccccc4c(=O)n23)nc2ccccc12 | -4.0
Fc1ccc(-c2cnnc(NCCc3ccc(Cl)cc3)n2)cc1 | 6.8
CC(=O)C(C(C)=O)C1=CC(=O)C(=O)c2ccccc21 | 102.7*
CSc1ccc(C2N(c3ccc(C)cc3)CCN2c2ccc(C)cc2)cc1 | -15.8
COCCOc1ccccc1C(=O)Nc1cccc(Cl)c1 | -8.2
O=C1NN(c2cccc(Cl)c2)C(=O)/C1=C/c1ccccc1O | -0.9
O=c1/c(=C\c2ccco2)sc2n1C(c1cccs1)C1=C(N=2)c2ccccc2CC1 (configuration not stated) | 28.1*
O=C1NN(c2ccc(I)cc2)C(=O)/C1=C\c1ccc(Br)cc1 | 59.5*
CCOc1c(Br)cc(-c2nc3ccccc3s2)cc1OC | -0.6
O=C(O)COc1ccc(/C=C2\SC(=O)N(c3cccc(Cl)c3)C2=O)cc1 | -10.0
SMILES | RBX1-CUL1 inh
COC(=O)c1ccc(-n2c(C)ccc2C)cc1 | 1.2
COc1cc(/C=C2/N=C(SCC(=O)Nc3ccccc3C(=O)O)N(c3ccccc3)C2=O)cc(OC)c1OC | 8.5
CSc1cc(-c2ccccc2)nc(N)n1 | 5.0
Cc1ccc(Cn2nnc3c2C(=O)c2ccccc2C3=O)cc1 | 65.3*
COc1ccc(CNC(=O)CSc2nc(-c3cccs3)cc(C(F)(F)F)n2)cc1 | 5.5
O=C1C2C3CCCN3C3(C(=O)c4ccccc4C3=O)C2C(=O)N1c1ccc(Oc2ccccc2)cc1 (configuration not stated) | 2.0
C=CCn1c(COc2ccc3ccccc3c2)nnc1SCC(=O)Nc1cccc(C)c1 | 4.1
Cc1cc(-c2n[nH]c3c2CN(S(=O)(=O)c2cccs2)CC3)no1 | -3.8
COc1[nH]c2c(c(=O)c1NC(C)=O)c(=O)n(C)c(=O)n2C | 0.3
CCCCCCSC1=NC(=O)C(Cc2ccc(OC)cc2)C(=O)N1 (configuration not stated) | -5.3
Cc1ccc(C2=NN3C(C(=O)c4ccc(F)cc4)Oc4ccc(Cl)cc4C3C2)cc1 (configuration not stated) | 4.9
N#CC1C(=N)Oc2cc(O)c(C=Nc3cc(C(F)(F)F)ccc3Cl)cc2C1c1ccco1 (configuration not stated) | 85.2*
CCCN1C(=O)C(C#N)=C(C)/C(=C\c2ccc(-c3ccccc3)o2)C1=O | 7.8
COc1cc(/C=C2\C(=O)NN(c3ccccc3)C2=O)ccc1OCCOCCOc1ccccc1C | 3.2
Cc1cc(/C=C2\C(=O)NC(=S)N(c3cccc(Cl)c3)C2=O)c(C)n1-c1sc2c(c1C(=O)Nc1ccccc1)CCCC2 | 8.1
N#CC1=c2s/c(=C\c3ccccc3C(F)(F)F)c(=O)n2C(=N)C(C#N)C1c1ccccc1C(F)(F)F (configuration not stated) | 3.5
CN1C(=O)C(C(=O)/C=C/c2ccccc2)C(=O)N(C)C1=O | -0.1
O=C(Oc1ccc(F)cc1)c1cccc2c1Oc1nc3ccccc3nc1O2 | 0.9
CSc1ccc(C(=O)/C=C/c2ccccc2)cc1 | 2.8
Nc1nc(-c2ccccc2)nc2ncccc12 | 4.8
Cc1ccccc1CCN1CCCC(CN(C)Cc2ccon2)C1 (configuration not stated) | 1.9
O=C(CSc1nc(-c2ccccc2)c(-c2ccccc2)[nH]1)c1ccc(O)c(O)c1O | 101.4*
O=c1cc(SCc2ccccc2)c2ccccc2o1 | 6.1
Cc1c(C)n2c3c(=O)[nH]c(=O)n(C)c3nc2n1CCCO | -0.8
COc1ccccc1C(=O)N1CCCn2c1nc1ccccc1c2=O | -7.8
O=C(Nc1ccc(Oc2ccccc2)nc1)C1CCCCN1C1CCC1 (configuration not stated) | -2.4
O=[N+]([O-])c1ccc(C2C3CC=CC3c3c4c(cc5ccccc35)C3C=CCC3CN42)cc1 (configuration not stated) | -6.3
